# Records with an inconclusive call do not appear. A call without a number means that no potency is given here. Active and inactive are the calls of the source. Calls come from the whole dose curve; as a rule, active = well fitted inhibition curve with a large enough effect; inconclusive = small, poorly fitted or top-dose-only effect; inactive = flat fitted curve, though single readings scatter.
# Test: CHOP2 Reporter Counterscreen Assay for Inhibitors of Ubiquitin-specific Protease USP2a;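 note: activated enterokinase alone at 50 pM in a cell-free format rather than USP2a or CHOP2; nearly all actives have a fitted effect of over 55% in size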
# Conditions: purified enterokinase, fluorogenic substrate, 485/531 nm; series mostly up to 38.3 µM
# Description: NIH Molecular Libraries Probe Centers Network [MLPCN] NIH Chemical Genomics Center [NCGC] MLPCN Grant: XO1-MH079852-01 PI Name: Nicholson, Ben. Progenra Inc, Malvern, PA NCGC Assay Overview: Homeostasis of cellular proteins is maintained through a combination of synthesis and degradation. The pathway that accounts for the majority of protein degradation is the ubiquitin-proteasomal pathway. Ubiquitin (Ub) is highly conserved in all cells and the generation of a multi-Ub chain typically targets proteins for degradation by the proteasome. However, ubiquitination is highly reversible and dynamic. Deubiquitination, the reverse process, is catalyzed through the action of enzymes referred to as isopeptidases or deubiquitinating enzymes (DUBs). This group of enzymes is collectively responsible for maintaining adequate pools of free ubiquitin and regulating the ubiquitination status of cellular proteins. The class of DUBs referred to as the ubiquitin-specific proteases (USP) family functions endoproteolytically to cleave Ub chains from a wide range of protein substrates. USP2a deubiquitinates fatty acid synthase (FASN) which has recently been identified as an emerging oncology target. To identify inhibitors of USP2a a cell-free assay was employed. This assay is a counterscreen against the reporter enzyme used to measure USP2a activity in the primary qHTS assay. The reporter enzyme is a protease (enterokinase, EK; EC 3.4.21.9), which is activated when a Ub sequence is cleaved by USP2a. The counterscreen assay is performed in the same buffer and conditions as the primary USP2a coupled assay but uses fully activated EK alone. The assay gives a fluorescent read-out at excitation/emission wavelengths of 485/531. The assay was provided by Progenra, Inc. and has been licensed for sale by LifeSensors, Inc.
# NCGC Assay Protocol: The assay buffer, prepared fresh at the day of the assay, contains 20mM Tris-HCl pH 8.0, 2mM CaCl2, 2mM beta-Mercaptoethanol, 0.05% CHAPS. 3uL of 100 pM EK (50 pM final) was dispensed into a medium-binding black solid Kalypsys 1,536 well plate using the Kalypsys dispenser. The assay plate was then pinned with 23nL compounds in DMSO with the Kalypsys pintool in columns 5-48 (0.3% final DMSO concentration). The negative control was buffer/DMSO only in column 3. The assay plate is incubated at RT for 30min. Subsequently, 3uL of reporter substrate (25nM final) were dispensed into the plate using the Kalypsys dispenser. Plates were read after 10 min at RT on a ViewLux (Perkin Elmer) plate reader using the following wavelengths: Ex 485nm /Em 531nm. Data were normalized to the AC100 inhibition (buffer alone). Concentration-response curves were fitted to the normalized data and the concentration-response curves were then classified based on curve quality (r2), response magnitude and degree of measured activity. The time zero reading was used to flag fluorescence artifacts.
# Potency is the fitted concentration of half-maximal effect.
row,SMILES,Potency
1,O=c1[nH]c(=S)n(Cc2ccco2)c(O)c1C=NCc1cccs1,8.91 µM (active)
2,Nc1ccc(S(=O)(=O)N2CCCCC2c2cccnc2)cc1 (centres undefined),inactive
3,O=C(O)c1cccc2c1NC(C(=O)O)C1CC(Sc3ccccc3[N+](=O)[O-])C(Cl)C21 (centres undefined),10 µM (active)
4,CCCC1=C(C(=O)OCC)C2(C(=O)Nc3ccc(C)cc32)C(C#N)=C(N)O1 (centres undefined),inactive
5,O=C1NC(=O)N(Cc2ccco2)C(=O)/C1=C/C=C/c1ccco1,8.91 µM (active)
6,O=C(COc1ccc(S(=O)(=O)N2CCOCC2)cc1)N1CCN(Cc2ccc3c(c2)OCO3)CC1,inactive
7,FC(F)(F)c1ccc2c(c1)N(CCCN1CCN(CCCl)CC1)c1ccccc1S2,inactive
8,Clc1ccc(C(c2ccc(Cl)cc2)n2cc[n+](CC(OCc3ccc(Cl)cc3Cl)c3ccc(Cl)cc3Cl)c2)cc1 (centres undefined),3.16 µM (active)
9,Cc1nn(Cc2ccc(Cl)cc2Cl)c(Cl)c1C(=O)Nc1ccc(OC(F)F)cc1,inactive
10,O=C1CC(=O)N(Cc2ccccc2)C(=O)N1CCCCCCN1C(=O)CC(=O)N(Cc2ccccc2)C1=O,inactive
11,NC(N)=N/N=C/c1ccc(N(c2ccccc2)c2ccccc2)cc1,8.91 µM (active)
12,CC(=Nc1ccc2c(c1)CCC2)c1c(O)n(C)c(=O)n(C)c1=O,inactive
13,O=c1[nH]c(=O)n(Cc2ccc(F)cc2)c(O)c1C=NCCCn1ccnc1,inactive
14,O=C1NC(=O)[C@]2(Cc3ccccc3N3CCN(c4ccccc4)CC32)C(=O)N1Cc1ccccc1 (some centres undefined),10 µM (active)
15,CC(C)N1C(=O)/C(=C/C=C/c2ccco2)C(=O)N(Cc2ccco2)C1=O,7.94 µM (active)
16,O=C1NC(=S)N(c2ccccc2)C(=O)/C1=C/c1ccco1,3.55 µM (active)
17,COc1ccc(S(=O)(=O)Cc2ccc(C(=O)N3CCC4(CC3)OCCO4)o2)cc1,inactive
18,COc1ccc(NC(=O)c2c(C)nn(Cc3ccccc3Cl)c2Cl)cc1Cl,inactive
19,OC(c1ccncc1)(c1ccc(F)cc1)c1ccc(F)cc1,inactive

# — PubChem BioAssay AID493169 (National Center for Advancing Translational Sciences (NCATS), 2011)
